# Screening data (PubChem BioAssay)
# Rows were chosen to be rich in hits. Some 17% of all compounds tested hit in one or more screens of this group.
# TDP1 cell CPT – DT40-hTDP1 cell growth loss with CPT. hit rate 12% among 420,000. Potency, µM (series often up to 46.2 µM), most hits filed as inhibitors. chicken DT40 Tdp1-/-;hTDP1 cells + 20 nM CPT, ATP luminescence, 48 h; also: nearly all actives have a fitted effect of over 55% in size
#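 Chicken DT40 Tdp1-/- cells complemented with human TDP1, 400 cells/well, exposed to compounds plus 20 nM camptothecin for at least 48 h at 37 C; viability read as ATP content by CellTiter-Glo luminescence.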
# TGFb SMAD3 inh – inhibitors of TGF-b signaling; HepG2 CAGA-GFP TGF-b/SMAD3 reporter, GFP fluorescence, 18 h; TGF-beta stimulated, 500 pg/mL final; Potency, µM (top dose mostly 46.1 µM), most hits filed as inhibitors; AID 588855; hit rate 1.2% among 410,000; also: nearly all actives have a fitted effect of over 65% in size
#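 HEPG2 CAGA-GFP reporter cells (1000/well, DMEM with 1% FBS) received compounds, then recombinant TGF-beta at 500 pg/mL final for 18 hours at 37 degrees C. Per-cell GFP summed per well was normalised to unstimulated and stimulated DMSO controls before curve fitting.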
# HepG2 viability – kills HepG2 cells in TGF-b inhibitor counter-screen. HepG2 CAGA-GFP viability, ATP luminescence, 18 h. Potency, µM (series often up to 46.1 µM), usual class: cytotoxic. hit rate 0.76% among 410,000. AID 588856
#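 HepG2 CAGA-GFP cells (1000/well, DMEM with 1% FBS) received compound, then TGF-beta at 500 pg/mL final, and were incubated 18 hours at 37 degrees C. Viability was read by CellTiter-Glo luminescence. Media-only wells were set as complete cell-killing and DMSO as no toxicity.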
# HT1080 IDH1KD tx – HT-1080 IDH1 knockdown cell toxicity (counter line); HT-1080 IDH1 knockdown viability, ATP luminescence, 48 h; Potency, µM (top dose mostly 46.1 µM), most hits filed as cytotoxic; hit rate 2% among 360,000; AID 686971
#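 IDH1KD HT-1080 cells, 750/well, RPMI + 5% FBS; compound pinned after 2 h settling; 48 h, 37 °C; CellTiter-Glo luminescence; % activity normalised to DMSO and no-cell wells; curves fitted, classed by r2 and efficacy.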
# DT40 TDP1 no CPT – qHTS for Inhibitors of human tyrosyl-DNA phosphodiesterase 1 (TDP1): qHTS in cells in absence of CPT; AID 686978, 2013; Potency, µM (doses to about 46.2 µM), hits mostly inhibitors; DT40 Tdp1-/- hTDP1 cells, no CPT, ATP luminescence, 48 h; hit rate 15% among 420,000; also: nearly all actives have a fitted effect of over 55% in size
#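 Growth of hTDP1-complemented DT40 Tdp1-knockout cells is measured by ATP luminescence after at least 48 hr compound exposure at 37 °C, with DMSO substituting for the 20 nM CPT used in the parallel screen.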
# HT1080NT lethal – kills 2HG-producing HT-1080-NT fibrosarcoma cells; Potency, µM (top dose mostly 46.1 µM), hits mostly cytotoxic; hit rate 1.6% among 360,000; AID 686970; HT-1080-NT fibrosarcoma viability, CellTiter-Glo ATP luminescence, 48 h;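 also: NT is the 2HG producing partner of a matched IDH1 knockdown line; nearly all actives have a fitted effect of over 55% in size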
#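 A 48-hour cytotoxicity screen used HT-1080-NT cells plated 2 hours before compound delivery. ATP-based CellTiter-Glo luminescence measured viability, normalized to DMSO and no-cell controls.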
# Numbers stand for hits; 0 = inactive; ? = inconclusive; - = no result shown; [ ] = remark or other dose. Calls follow the shape of the dose curve; as a rule, active = well fitted curve in the direction sought with a large enough effect; inconclusive = small, poorly fitted or top-dose-only effect, or another doubt; inactive = no such curve, though single readings can be large; an effect the other way counts as inactive or inconclusive.
SMILES,TDP1 cell CPT,TGFb SMAD3 inh,HepG2 viability,HT1080 IDH1KD tx,DT40 TDP1 no CPT,HT1080NT lethal
COC(=O)c1ccc(-c2cccc3c2OC(CNC(=O)/C=C/c2ccc(OC)c(OC)c2)C3)nc1 (stereo not drawn),?,-,-,-,0,-
O=c1c(-c2ccco2)nc2ccccc2n1C(c1ccccn1)c1nc2ccccc2[nH]1 (stereo not drawn),?,-,-,0,?,0
COCCN(C(=O)CSc1nc2ccccc2c(=O)n1CC(C)C)c1c(N)n(Cc2ccccc2)c(=O)[nH]c1=O,0,0,0,0,0,0
C=CCn1c(SCC(=O)N2CCc3ccccc3C2)nc2sc(C)c(C)c2c1=O,18µM,0,0,0,?,0
CC(=O)c1ccc(S(=O)(=O)Nc2cccc(-c3ccc(N4CCOCC4)nn3)c2)cc1,?,0,0,0,?,?
COc1cc(C(=O)c2c(C)c(CCC#N)n3ccccc23)cc(OC)c1OC,0,0,0,0,0,0
CN(c1ccccc1)S(=O)(=O)c1nnc(NC(=O)C2CCCCC2)s1,0,0,0,0,0,0
O=C(Nc1ccccn1)c1cccc(S(=O)(=O)N2CCc3ccccc3C2)c1,0,0,0,0,?,0
O=C(c1sc2ccccc2c1Cl)N1CCN(CCc2ccccn2)CC1,?,?,0,0,?,0
Cn1nc(C(=O)N2CCN(S(=O)(=O)c3ccc(Cl)cc3)CC2)c2ccccc2c1=O,?,?,0,0,23.1µM,0
Cc1ccc(C(=O)Nc2ccc3cn[nH]c3c2)cc1S(=O)(=O)N1CCCCC1,0,0,0,0,?,0
COc1cccc(/C=N/NC(=O)c2ccccc2)c1OS(=O)(=O)c1ccccc1,?,0,0,0,25.9µM,0
O=C(CSc1nc(Cc2ccccc2)nc2ccccc12)c1ccc2c(c1)OCCO2,16µM,0,0,0,23µM,?
O=C(NCCS(=O)(=O)N1CCCC1)c1ccccc1,0,0,0,0,0,0
O=C(c1cccs1)N1C[C@@H](O)[C@H](n2cc(-c3ccc(F)cc3)nn2)C[C@@H]1c1ccccc1,18µM,0,0,0,16µM,0
CCCc1ccc(-c2cc(C(=O)NN3CCOCC3)c3ccccc3n2)cc1,?,0,0,?,0.46µM,0
CCOC(=O)N1CCC(NC(=O)c2cnn3c(C(F)(F)F)cc(-c4cccc(OC)c4)nc23)CC1,13µM,0,0,0,16µM,0
COc1ccc(Cl)cc1S(=O)(=O)NC(C)c1cnn(-c2ccccn2)c1C (stereo not drawn),0,0,0,0,?,0
COc1ccccc1NC(=O)CSc1nnc(NC(=O)Nc2ccc(C)cc2)s1,?,5.6µM,0,-,?,-
CN1CCN(S(=O)(=O)c2ccc(N(C)Cc3c(F)cccc3Cl)nc2)CC1,?,0,0,0,?,0
CCOc1cc(NCc2ccccc2)c2ncn(C(C)C)c2c1,?,0,0,0,23µM,0
NC(c1csc(Nc2cc(Oc3ccccc3)ncn2)n1)C1CCCCC1 (stereo not drawn),?,?,0,4.6µM,?,?
Cc1ccc(Cl)cc1NC(=O)CC1Sc2ccccc2NC1=O (stereo not drawn),0,?,0,-,0,-
COc1ccc(NS(=O)(=O)c2ccc(N3CCOCC3)c(NC(=O)c3ccc(OC)cc3)c2)cc1,16µM,?,0,0,16µM,0
CCN(CC)c1nc2c(c(=O)n(C)c(=O)n2C)n1CCCc1ccccc1,21µM,0,0,0,23µM,0
SMILES,TDP1 cell CPT,TGFb SMAD3 inh,HepG2 viability,HT1080 IDH1KD tx,DT40 TDP1 no CPT,HT1080NT lethal
CCC(=O)Nc1ccc(/C(C)=N/NC(=O)c2c(Br)c(C)nn2C)cc1,?,?,0,0,15µM,0
CC(C)(O)C1CC[C@@]2(C)C3CCC4[C@@]5(C)CCCC(C)(C)C5C(O)C[C@]4(C)[C@]3(C)CC[C@@H]12 (stereo partly drawn),0,-,-,-,0,-
CCOC(=O)[C@]12CCC=C1N(Cc1ccc3c(c1)OCO3)C(=O)[C@H](CC(=O)NCc1cccs1)C2,?,-,-,0,?,0
COC(=O)c1cc(=O)n(CCc2ccccc2)c(=Nc2ccc(F)cc2)s1,?,0,0,0,?,?
COc1cccc(C(C)(O)c2nc(-c3cnn(C)c3)cs2)c1 (stereo not drawn),?,0,0,0,?,0
CCOC(=O)c1c(-c2ccccc2)csc1NC(=O)c1cc(=O)c2ccc(C)cc2o1,0,?,0,-,0,-
Cc1cc(C)c(S(=O)(=O)N(C)CC(=O)N2CCCC2)c(C)c1,0,0,0,0,?,0
CC1=C(C(=O)Nc2ccc(C)cc2C)C(c2ccccc2[N+](=O)[O-])n2ncc(C(=O)Nc3ccccc3)c2N1 (stereo not drawn),?,?,0,-,26µM,-
COC(=O)c1ccc(C)c(NS(=O)(=O)c2ccc3c(c2)OCCO3)c1,0.92µM,0,0,0.71µM,0.92µM,0.5µM
O=C(CN1C(=O)c2ccccc2C1=O)Nc1cccc(S(=O)(=O)Nc2ccccc2Cl)c1,0,0,0,0,0,0
COC(=O)[C@]12CCCCC=C1N(CCC1=CCCCC1)C(=O)[C@H](CC(=O)NCc1cccc3ccccc13)C2,?,-,-,16.4µM,?,?
COc1ccc(C(=O)N2CCC(n3c(C)nc4cc(F)ccc43)CC2)cc1OC,0,0,0,0,0,0
Cc1cc(OCC(=O)NCCc2ccc(Cl)cc2)c2c(C)cc(=O)oc2c1,0,0,0,0,0,0
O=S(=O)(NCC(c1ccco1)N1CCc2ccccc21)c1ccccc1 (stereo not drawn),23.1µM,?,0,0,18.4µM,0
CCOc1ccc2oc(=O)cc(CN3CCN(Cc4ccc(C)cc4)CC3)c2c1,23.1µM,0,0,-,14.6µM,-
O=c1c2ccccc2n(Cc2ccccc2F)c(=O)n1-c1cccc(F)c1,?,0,0,-,15µM,-
Cc1ccc2nc(CC(O)(c3ccccc3)c3ccccc3)ccc2c1,?,0,0,0,20.6µM,0
CC(C)N1CCN(C(=O)c2ccc(OC3CCN(CCc4ccccc4)CC3)cc2)CC1,?,0,0,0,23µM,0
CN(C)CC1CCC/C(=C\c2ccc(OC(=O)c3ccc(Cl)cc3)cc2)C1=O (stereo not drawn),0.52µM,?,0,2.9µM,0.41µM,?
CCOC(=O)c1c(C)[nH]c(C(C)=O)c1C,0,0,0,0,0,0
Cc1cccc(NC(=O)Cn2nnc(C(=O)Nc3ccccc3Br)c2N)c1C,0,0,0,-,0,-
O=C(NCCc1csc(-c2ccc(F)cc2)n1)c1cccc(F)c1,?,?,0,-,18µM,-
CN1CCN(c2ccc(CNC(=O)C3Cc4c(-c5ccc6c(c5)OCO6)ccnc4O3)cc2)CC1 (stereo not drawn),0,0,0,0,?,0
